A selection: hits, their analogues and other compounds. The true share with any hit is near 2.5%.
D2 ag-1 = agonists of human D2 dopamine receptor (beta-arrestin); P14416; DiscoveRx PathHunter D2 beta-arrestin, luminescence, 90 min; 100% = 57 uM dopamine signal; activation, % (test concentration not listed); 0.084% of 360,000 active; AID 624465; in the data active means activation above about 40%; inconclusive means between about 15% and that limit
Target sequence (P14416 whole entry, looked up): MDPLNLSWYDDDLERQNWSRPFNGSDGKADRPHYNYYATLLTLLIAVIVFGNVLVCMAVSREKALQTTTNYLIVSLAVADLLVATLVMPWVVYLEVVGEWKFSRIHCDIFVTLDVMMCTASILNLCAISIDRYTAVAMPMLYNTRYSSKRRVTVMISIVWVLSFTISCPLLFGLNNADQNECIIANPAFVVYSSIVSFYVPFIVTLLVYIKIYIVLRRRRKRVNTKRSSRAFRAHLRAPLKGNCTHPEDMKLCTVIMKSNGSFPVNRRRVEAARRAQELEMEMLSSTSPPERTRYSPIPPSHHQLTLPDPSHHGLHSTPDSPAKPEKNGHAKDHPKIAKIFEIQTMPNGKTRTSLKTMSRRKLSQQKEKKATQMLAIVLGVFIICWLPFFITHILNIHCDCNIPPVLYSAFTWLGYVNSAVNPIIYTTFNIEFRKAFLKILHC
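DiscoveRx PathHunter D2 beta-arrestin cells (2,100/well) attached overnight, then compound-stimulated 90 min at 37 C in HBSS/10 mM HEPES/0.1% Tween-20 buffer; beta-galactosidase complementation read by luminescence after 1 h at ambient temperature. Dopamine 57 uM final (EC100) as control.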
D2 PAM-1 = potentiates the human D2 dopamine receptor allosterically; potentiation, % (concentration not given with the values); P14416; DiscoveRx D2 beta-arrestin cells, luminescence, 90 min; 100% = 57 uM dopamine signal; 0.23% of 360,000 active; in the data active means potentiation above about 50%; inconclusive means mostly about 30% to 49%
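PathHunter beta-arrestin assay in DiscoveRx D2 cells. Compounds were added with an EC20 of dopamine (50 nM final) for 90 min at 37 deg C. Luminescence was read 1 h after detection reagent, with 57 uM dopamine as the EC100 control.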
D2 PAM-2 = positively modulates the human D2 dopamine receptor allosterically. HEK293 T-REx D2, calcium flux, EC20 dopamine potentiation. potentiation, % at 10 µM. 0.34% of 340,000 active;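 active means potentiation over 3 SD above the plate norm, cut at about 30% in these data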
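Cells plated with tetracycline inducer and held overnight at 30 C; calcium dye loaded 30–90 min at room temperature; baseline taken, compound added and read 180 s; EC20 dopamine then added and read 180 s.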
D2 ag-2 = agonists of human D2 dopamine receptor; P14416; HEK293 T-REx D2 cells, calcium flux agonist mode; activation, % at 2 µM; 0.53% of 340,000 active;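 active means activation over 3 SD above normal in the single-dose calcium agonist read, cut at about 30% in these data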
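In this primary screen, compounds producing a positive calcium signal within 180 s of addition to tetracycline-induced, force-coupled HEK293 Trex D2 cells are flagged; cells are dye-loaded with a no-wash calcium kit beforehand.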
Apoferritin bind = binds horse apoferritin like a general anesthetic; Potency, µM (top dose mostly 77.5 µM), usual class: inhibitors; apoferritin/1-aminoanthracene competitive binding, fluorescence; AID 485281; P02791; 0.074% of 350,000 active; active means well fitted inhibition curve with a large enough effect; inconclusive means small, poorly fitted or top-dose-only effect; inactive means no such curve, though single readings can be large or run the other way; further: nearly all actives have a fitted effect of over 20% in size
Target sequence (P02791 2-175 limits assumed): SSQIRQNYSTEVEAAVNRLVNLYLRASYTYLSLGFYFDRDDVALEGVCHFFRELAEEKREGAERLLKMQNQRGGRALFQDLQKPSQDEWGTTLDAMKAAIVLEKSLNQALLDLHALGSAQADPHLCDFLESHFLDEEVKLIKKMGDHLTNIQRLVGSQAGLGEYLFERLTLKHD
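Read-out: endpoint 1-AMA fluorescence, excitation 380 nm and emission 535 nm, after compounds sit 10 min at room temperature with 10 uM horse-spleen apoferritin in 50% saturated 1-AMA/PBS. Values come from four-parameter Hill fits.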
D2 antag = antagonizes the human D2 dopamine receptor; inhibition, % at 10 µM; P14416; HEK293 TREx D2 cells, calcium flux, dopamine EC80; 2% of 340,000 active; in the data active means inhibition above about 30%; inactive means below that, where a call was filed
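Dopamine at EC80 is the agonist stimulus; test compounds precede it by 180 s. Calcium flux read kinetically in a force-coupled, inducible HEK293 T-REx D2 cell line.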
Each line names hits and unclear results; the compound was inactive in the other large screens.

O=C(NC(Cc1ccc2c(c1)OCO2)C(=O)N1CCCC1C(=O)O)c1ccccc1 (configuration not stated)	D2 antag 34.1
Cc1cc(C)cc(C(=O)O/N=C(\N)c2ccc(Br)cc2)c1	D2 ag-1 inconclusive, D2 PAM-1 64, D2 antag 35
CC(=O)c1c(N2CCN(Cc3ccccc3)CC2)[nH]c(-c2ccccc2)nc1=S	Apoferritin bind inconclusive, D2 antag 72.9
Cc1c2ccccc2nc2c(F)c(NC(C)C)c(F)c(F)c12	D2 ag-2 45
C=CCc1ccc(OCC(O)CN2CCC(Cc3ccccc3)CC2)c(OC)c1 (configuration not stated)	D2 antag 41
Cc1ccc(C)c(Nc2c(F)c(F)c(F)c(F)c2C(=O)O)c1	D2 PAM-2 32.5
CCOC(=O)C1CCCN(Cc2nc(N)nc(Nc3ccccc3)n2)C1 (configuration not stated)	D2 antag 46.4
Cc1cc(C)c(S(=O)(=O)NCCOc2ccccc2)c(C)c1-n1cnnn1	D2 PAM-2 40.6
Cn1cc(SCC(=O)Nc2nccs2)c2ccccc21	none
CCOc1ccc(OCC)c(NC(=O)CSc2nnnn2CC)c1	D2 PAM-2 32
O=C(c1cc(-c2ccc(O)cc2)on1)N1CCc2ccccc2C1	none
O=C1CN(C(=O)COc2ccc(Br)cc2F)c2ccccc2N1	none
CCOc1ccc(CCNC(=O)c2cccc(NC3=NC4CS(=O)(=O)CC4S3)c2)cc1OCC (configuration not stated)	none
COc1cccc(-c2cc(C(=O)Nc3cc(OC)c(OC)c(OC)c3)no2)c1	D2 antag 43.7
CC1CC(C)(C)NC(=S)N1CCCC(=O)NCc1ccccc1 (configuration not stated)	D2 antag 36.7
Cc1ccc(NC(=O)CN2CCN(c3ccccn3)CC2)c(Cl)c1	none
CCN(c1ccccc1)S(=O)(=O)c1ccc(Cl)c(NC(=O)CN2CCCCCC2)c1	none
CCCCN(C)C(=O)c1nc2ccccn2c1CN1CCN(c2cnccn2)CC1	none
CS(=O)(=O)N(CC(=O)Nc1ccccc1C(=O)NCc1ccccc1)c1ccc2c(c1)OCCO2	none
Clc1ccccc1CN(Cc1ccccc1)C(c1cccs1)c1nnnn1C1CCCC1 (configuration not stated)	D2 antag 50
CNC(=O)NC(=O)CN1C(=O)NC2(CCOc3ccccc32)C1=O (configuration not stated)	D2 antag 31
Cc1ccc(COc2ccc(S(=O)(=O)N3CCCC3)cc2C(N)=O)cc1	none
Nc1ccccc1C(=O)NCc1ccc(Cl)cc1	Apoferritin bind inconclusive, D2 antag 30
N/C(Cc1ccc([N+](=O)[O-])cc1)=N\OC(=O)c1ccccc1Br	D2 ag-1 41, D2 PAM-1 122
COc1ccc2oc(C(=O)OCC(=O)N3CCN(C(C)=O)CC3)c(C)c2c1	none (no result: Apoferritin bind)
COc1ccc(Cl)cc1NC(=O)c1noc2c1CCCC2	D2 antag 31
CCCCCCNCc1ccc(Br)cc1	D2 antag 30.4
Cc1ccc(NC(=O)c2cc([N+](=O)[O-])ccc2NCc2cccnc2)cc1	Apoferritin bind inconclusive, D2 antag 33.3
CN(C)S(=O)(=O)c1cc(NC(=O)CN2CCN(c3ccc(O)cc3)CC2)ccc1Cl	none
CCOc1ccccc1OCCCNCc1ccco1	D2 antag 31
COCCNc1nnc(SCC(=O)Nc2cc(-c3ccccc3)nn2-c2ccccc2)s1	none
COc1ccc(Cn2c(=O)[nH]c3cc(C(=O)NC4CCN(Cc5ccccc5)CC4)ccc32)cc1	D2 antag 75
COc1ccc(-n2c(Cc3cc(=O)[nH]c(=O)[nH]3)nnc2SCC(=O)Nc2cc(C(F)(F)F)ccc2Cl)cc1	D2 antag 40.8
CN(c1ccccc1)S(=O)(=O)c1ccc(C(=O)NCCc2ccc(F)cc2)cc1	none
COc1cc(/C=C/C(=O)OCC(=O)NC(=O)NC(C)C)ccc1OCC#N	D2 antag 46
COc1ccccc1N1CCN(Cc2cn[nH]c2-c2ccc(F)cc2)CC1	D2 antag 82.2
O=S(=O)(NCCc1ccc(F)cc1)c1cc(C(F)(F)F)ccc1Br	none (no result: D2 PAM-1, D2 PAM-2, D2 ag-2, Apoferritin bind, D2 antag)
Oc1ccc(-c2nccc(-c3ccc(Cl)cc3Cl)n2)cc1	D2 PAM-2 94.8
CCCSc1nc(=S)n(Cc2ccccc2)c(C)c1C(C)=O	D2 antag 43.1
COc1ccc(CCNC(=O)Cc2ccc([N+](=O)[O-])cc2)cc1OC	none
CCCCOCCCNC(=O)c1cccs1	none
COc1ccc2c(C)cc(=O)oc2c1OCC(O)CN1CCOCC1 (configuration not stated)	none (no result: D2 PAM-2, D2 ag-2, Apoferritin bind, D2 antag)
CN=c1scc(-c2cccs2)n1/N=C/c1ccccc1O	none
O=C(Cn1nc(CNc2ccc(Cl)cc2)[n+]2c1CCCCC2)c1ccccc1	none
O=C(NC(=S)Nc1ccc(CN2CCOCC2)cc1)c1ccc([N+](=O)[O-])cc1Cl	none
Cc1ccc(-c2nnn(CCC(=O)N3CCCCC3C)n2)cc1 (configuration not stated)	none
CC1CN(C(=O)CCC(=O)N2CCN(c3ccccn3)CC2)c2ccccc2O1 (configuration not stated)	none
CCOc1ccccc1Nc1nnc(SCc2nnc(-c3cc(OC)c(OC)c(OC)c3)o2)s1	none
O=C(COC(=O)c1ccc(O)cc1)Nc1cc(C(F)(F)F)ccc1Cl	none
Cc1ccccc1OCC(=O)Nc1cccc(S(=O)(=O)NC2=NCCC2)c1	none (no result: Apoferritin bind)
Cc1cc(C(=O)COC(=O)Cc2c(F)cccc2Cl)c(C)n1C	none (no result: D2 PAM-2, D2 ag-2, Apoferritin bind, D2 antag)
Fc1cccc(F)c1CN1CCN(c2ncccn2)CC1	D2 ag-1 inconclusive, D2 ag-2 33.5
COc1cccc(C(=O)NN2c3ccccc3CCc3ccccc32)c1	D2 antag 50.7
CCOC(=O)CSc1nnc(NC(=O)c2cc([N+](=O)[O-])cc([N+](=O)[O-])c2)s1	D2 PAM-1 63.4
CSC1=NSC2=NC(=O)/C(=C/c3coc4ccc(O)cc4c3=O)C(=N)N12	D2 ag-2 48.4
CC(C)(C)C(=O)NC(=S)NNC(=O)c1ccc(Cl)cc1Cl	D2 ag-2 116, D2 antag 91
CCN1CCN(CCC(=O)Nc2cc(OC)ccc2OC)CC1	none (no result: D2 PAM-2, D2 ag-2, D2 antag)
CCOC(=O)c1oc2cccc(OC(C)=O)c2c1C	D2 antag 37
Cc1cccc(CN2CCN(c3nc4nonc4nc3NC3CC3)CC2)c1	none
